The nature of test [1]: qHTS assay to identify small molecule antagonists of the glucocorticoid receptor (GR) signaling pathway - cell viability counter screen (AID 720693; further: nearly all actives have a fitted effect of over 55% in size). (In general: In qHTS, concentration-response curves come from the screen itself.)
Test [2] can be described thus: qHTS assay for identifying genotoxic compounds that show differential cytotoxicity against isogenic chicken DT40 cell lines with known DNA damage response pathways - wild type cell line (AID 743012). Further: nearly all actives have a fitted effect of over 60% in size. Further: potency means the concentration at half of the fitted maximal effect. In a few lines: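 Viability by ATP luminescence (CellTiter-Glo, 30 min RT) after 40 h compound treatment at 37 C/5% CO2, using 300 parental DNA repair-proficient DT40 cells per well.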

Test [3] can be described thus: qHTS assay for identifying genotoxic compounds that show differential cytotoxicity against isogenic chicken DT40 cell lines with known DNA damage response pathways - Rev3 mutant cell line (AID 743014). Further: nearly all actives have a fitted effect of over 55% in size. Further: potency means the concentration at half of the fitted maximal effect.
Test [4] in a line: qHTS assay for identifying genotoxic compounds that show differential cytotoxicity against isogenic chicken DT40 cell lines with known DNA damage response pathways - Rad54/Ku70 mutant cell line (AID 743015). Further: nearly all actives have a fitted effect of over 60% in size. Further: potency means the concentration at half of the fitted maximal effect.
Test [5] is described as follows: qHTS assay to identify small molecule antagonists of the androgen receptor (AR) signaling pathway - cell viability counter screen (AID 743033; further: nearly all actives have a fitted effect of over 45% in size; further: potency means the concentration at half of the fitted maximal effect).
Test [6] has as its target Androgen receptor (Homo sapiens) (UniProt P10275). The test can be described thus: qHTS assay to identify small molecule antagonists of the androgen receptor (AR) signaling pathway (AID 743035; active means well fitted inhibition curve with a large enough effect in the signal ratio in the repeat runs, not every such curve was filed as active; the % refers to the signal ratio). In a few lines: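 Antagonist mode: AR-bla HEK293 cells co-treated with test compounds and agonist R1881 for 16 h at 37C, 5% CO2. Beta-lactamase activity read as FRET fluorescence after 2 h room-temperature substrate loading.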

Test [7] shares this target. The test can be described thus: qHTS assay to identify small molecule agonists of the androgen receptor (AR) signaling pathway (AID 743036; active means well fitted activation curve with a large enough effect in the signal ratio in the repeat runs, with a control signal flat, not every such curve was filed as active; the % refers to the signal ratio). In outline:
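Quantitative HTS of the Tox21 10K library in HEK293 cells bearing a stably integrated UAS-controlled beta-lactamase reporter. Compound exposure lasted 16 h at 37C. Reporter activity was detected by FRET substrate fluorescence after 2 h at room temperature.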

The target is the same in test [8]. As to the kind of experiment: qHTS assay to identify small molecule agonists of the androgen receptor (AR) signaling pathway using the MDA cell line (AID 743040; further: nearly all actives have a fitted effect of over 20% in size). As to conditions: MDA-kb2 AR-luc cells, MMTV luciferase, 16 h, stronger effect = higher value. In a few lines: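 Luciferase read-out, ONE-Glo, 30 min RT. Cells: MDA-kb2 AR-luc, MMTV promoter with AR and GR response elements. Compound exposure 16 h, 37C, 0% CO2, after 5 h pre-incubation. qHTS agonist mode.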

Test [9] is described as follows: qHTS assay to identify small molecule antagonists of the androgen receptor (AR) signaling pathway using the MDA cell line - cell viability counter screen (AID 743041; further: nearly all actives have a fitted effect of over 45% in size; further: potency means the concentration at half of the fitted maximal effect). In outline:
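Cytotoxicity counter screen: MDA-kb2 AR-luc cells, compound + R1881, 16 h, 37C, 0% CO2; CellTiter-Fluor added at 15.5 h, fluorescence read after 30 min.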

In test [10] the target is Androgen receptor (Homo sapiens) (UniProt P10275). As to the kind of experiment: qHTS assay to identify small molecule antagonists of the androgen receptor (AR) signaling pathway using the MDA cell line (AID 743042; further: nearly all actives have a fitted effect of over 55% in size). In a few lines: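 MDA-kb2 breast carcinoma cells carrying MMTV-luciferase (AR/GR responsive) were co-treated with compounds and the agonist R1881 for 16 h at 37C. Inhibition read as ONE-Glo luminescence; CellTiter-Fluor fluorescence measured in parallel for cytotoxicity.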
Chain of Androgen receptor (Homo sapiens) (P10275 whole entry, looked up): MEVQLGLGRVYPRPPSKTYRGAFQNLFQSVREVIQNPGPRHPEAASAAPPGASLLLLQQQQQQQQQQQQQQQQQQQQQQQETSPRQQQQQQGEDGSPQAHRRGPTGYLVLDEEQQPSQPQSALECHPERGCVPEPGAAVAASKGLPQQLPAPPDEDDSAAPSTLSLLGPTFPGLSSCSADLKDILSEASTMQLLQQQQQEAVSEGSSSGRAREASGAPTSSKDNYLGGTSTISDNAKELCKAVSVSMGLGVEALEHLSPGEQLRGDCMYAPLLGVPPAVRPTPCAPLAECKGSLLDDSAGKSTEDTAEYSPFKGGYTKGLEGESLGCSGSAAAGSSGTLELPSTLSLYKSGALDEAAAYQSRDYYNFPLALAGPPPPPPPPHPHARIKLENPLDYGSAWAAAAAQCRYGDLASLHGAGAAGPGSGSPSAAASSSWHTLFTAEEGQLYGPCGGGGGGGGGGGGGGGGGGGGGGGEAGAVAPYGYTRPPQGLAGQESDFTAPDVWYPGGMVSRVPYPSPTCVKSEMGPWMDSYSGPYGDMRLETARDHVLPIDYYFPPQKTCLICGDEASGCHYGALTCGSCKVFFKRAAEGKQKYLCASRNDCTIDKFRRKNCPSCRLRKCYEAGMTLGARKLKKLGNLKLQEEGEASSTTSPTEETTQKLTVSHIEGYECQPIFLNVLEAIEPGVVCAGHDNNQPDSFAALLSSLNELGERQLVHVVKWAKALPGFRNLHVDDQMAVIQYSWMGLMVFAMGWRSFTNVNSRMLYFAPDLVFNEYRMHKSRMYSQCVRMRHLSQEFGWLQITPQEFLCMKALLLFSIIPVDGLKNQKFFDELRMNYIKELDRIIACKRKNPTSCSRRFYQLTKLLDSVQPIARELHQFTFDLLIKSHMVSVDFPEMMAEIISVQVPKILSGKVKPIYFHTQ

Several values for one entry are separate records, joined by “and”; a condition that tells them apart may be missing. Equal entries are not always repeated. Inconclusive results are not listed. More than one record can exist for a structure, and the calls need not agree. Activity calls are given as the source filed them. Unless noted, the call rests on the fitted dose curve; in most records, active means well fitted curve in the direction sought with a large enough effect in the repeat runs; inconclusive means weak or mixed curves; inactive means no such curve, though single readings can be large; an effect the other way counts as inactive or inconclusive.
On the % scale 0 is the no-effect control and ±100 the full control effect.

For the molecule `CC(C=O)Cc1ccc(C(C)(C)C)cc1` (configuration not stated), the Potency result in test [1], in test [2], in [3], in test [4], in test [5] and in test [6] was “inactive” throughout. The Potency result in test [7], in test [9] and in [10] was “inactive” each time. For the same molecule, the activity change in test [8] (at 70.3 µM (top of the series)) was -2.03% (inactive) and -1.92% (inactive).

On to `Cc1ccccc1Cl`, for which the Potency entry in test [1], in [2], in test [3], in test [4], in test [5] and in test [6] was “inactive” each time. Moreover, the Potency result in test [7], in test [9] and in [10] was “inactive” throughout. Besides, the activity change in test [8] (at 70.3 µM (top of the series)) is -0.0268% (inactive); in test [8] (at 95 µM (top of the series)), -0.806% (inactive).

Take `CC(=O)CC(=O)N(C)C`: the Potency result in test [1], in [2], in test [3], in test [4], in [5] and in [9] was “inactive” throughout.

In the case of `CCCCCCC(=O)O`, the Potency entry in test [1], in test [2], in [3], in [4], in test [5] and in [9] was “inactive” in each case.

Regarding `CCc1cccc(O)c1`, the Potency result in [1], in [2], in [3], in test [4], in test [5] and in [9] was “inactive” each time.

Regarding `CCCN(CCC)C(=O)SCC`, the Potency result in [1], in test [2], in test [3], in [4], in test [5] and in test [6] was “inactive” in each case. The Potency result in test [7], in test [9] and in [10] was “inactive” throughout. In addition, the activity change in test [8] (at 70.3 µM (top of the series)) was 1.01% (inactive); in test [8] (at 95 µM (top of the series)), -1.98% (inactive).

Turning to `NC(=O)NC(N)=O`, the Potency result in test [1], in test [2], in test [3], in [4], in [5] and in [9] was “inactive” each time.

With `C[Si](C)(C)N[Si](C)(C)C`, the Potency entry in [1], in test [2], in [3], in test [4], in test [5] and in [9] was “inactive” throughout.

Consider `NC1CCCCC1N` (configuration not stated), for which the Potency result in test [1], in test [2], in test [3], in [4], in [5] and in [9] was “inactive” throughout.

In the case of `CC(=O)OCc1ccc2c(c1)OCO2`, the Potency entry in test [1], in test [2], in test [3], in [4], in test [5] and in test [9] was “inactive” each time.

As for `COc1ccc(N)c(OC)c1`, the Potency entry in test [1], in [2], in [3], in test [4], in test [5] and in [9] was “inactive” each time.

For `CN=C(NC#N)NCCSCc1nc[nH]c1C`, the Potency result in test [1], in [2], in test [5] and in test [9] was “inactive” each time. For the same molecule, the Potency result in test [3] was “inactive and 54 µM (active)”; in test [4] it was “inactive and 13.6 µM (active)”.

`CO[Si](CCCNCCN)(OC)OC`: the Potency result in test [1], in test [2], in test [3], in [4], in test [5] and in test [6] was “inactive” throughout. Besides, the Potency entry in test [7], in [9] and in test [10] was “inactive” in each case. Besides, the activity change in test [8] (at 70.3 µM (top of the series)) was -2.52% (inactive); in [8] (at 95 µM (top of the series)), 0.325% (inactive).

For `c1cnc2c(c1)ccc1cccnc12`, the Potency result in test [1] is “inactive”. Also, the Potency in test [2] is 3.09 µM (active) and 1.54 µM (active) and 3.86 µM (active); in test [3], 1.38 µM (active) and 1.22 µM (active) and 2.43 µM (active); in [4] it was 1.38 µM (active) and 686 nM (active) and 1.54 µM (active); in test [5], 4.9 µM (active); in test [9] it was 49 µM (active) and 30.6 µM (active).

For `OCc1ccc(Cl)cc1Cl`, the Potency entry in test [1], in test [2], in test [3], in test [4], in [5] and in test [9] was “inactive” throughout.

Regarding `NCCNCCNCCN`, the Potency entry in [1], in test [2], in test [3], in test [4], in test [5] and in [9] was “inactive” in each case.

Take `CCCCCCCCCCCCCC(=O)O`: the Potency entry in test [1], in test [2], in test [3], in [4], in [5] and in [9] was “inactive” in each case.

Consider `C1CCCNCC1`, for which the Potency result in test [1], in [2], in [3], in [4], in test [5] and in test [9] was “inactive” each time.

`CC(=O)OC/C=C(\C)CCC=C(C)C`: the Potency entry in test [1], in test [2], in test [3], in test [4], in [5] and in test [9] was “inactive” in each case.

For the molecule `C=C(CC(=O)O)C(=O)O`, the Potency result in [1], in test [2], in test [3], in test [4], in test [5] and in [9] was “inactive” throughout.

As for `Oc1ccc(Cc2ccccc2O)cc1`, the Potency entry in test [1], in test [2], in test [3], in test [4], in test [5] and in test [9] was “inactive” throughout.

On to `COC(=O)OC`, for which the Potency result in [1], in test [2], in [3], in [4], in test [5] and in [9] was “inactive” each time.

As to `CCCCCNCCCCC`, the Potency result in test [1], in [2], in test [3], in test [4], in test [5] and in test [9] was “inactive” throughout.

Consider `Clc1cccc(Cl)c1NC1=NCCN1`, for which the Potency result in [1], in test [2], in [4], in test [5] and in [9] was “inactive” in each case. Also, the Potency result in test [3] is “inactive and 61.1 µM (active)”.

With `C=C(C)CC(C)(C)C`, the Potency entry in test [1], in [2], in [3], in [4], in test [5] and in test [9] was “inactive” in each case.

`CC[N+](CC)(CC(=O)Nc1c(C)cccc1C)Cc1ccccc1`: the Potency entry in [1], in [4], in test [5] and in test [9] was “inactive” in each case. Moreover, the Potency result in test [2] was “inactive and 43.3 µM (active)”; in test [3], “inactive and 30.6 µM (active)”.

Regarding `O=C(Cl)c1ccc(C(=O)Cl)cc1`, the Potency entry in test [1], in test [2], in [3], in test [4], in test [5] and in [9] was “inactive” in each case.

For `COC(=O)CCCCC(=O)OC`, the Potency result in test [1], in [2], in [3], in test [4], in test [5] and in test [9] was “inactive” throughout.
